HT1080NT lethal: kills 2HG-producing HT-1080-NT fibrosarcoma cells | HT-1080-NT fibrosarcoma viability, CellTiter-Glo ATP luminescence, 48 h | Potency, µM (titrated, usually from 46.1 µM), for the others: top-dose activity, negative = less viability, most hits filed as cytotoxic | 360,000 compounds, 1.6% hits;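 note: NT is the 2HG producing partner of a matched IDH1 knockdown line; 0% = DMSO-treated cells and -100% = media-only wells without cells; nearly all actives have a fitted effect of over 55% in size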
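Luminescent CellTiter-Glo readout after 48 hours of compound exposure at 37 degrees C defined viability of HT-1080-NT cells. Activity was normalized to DMSO wells and cell-free media wells; concentration-response curves were fitted and assigned curve classes.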
TGFb inhibitor: TGF-b pathway inhibition. Potency, µM (titrated, usually from 46.1 µM), without a hit: top-dose activity, negative = inhibition, hits mostly inhibitors. 410,000 compounds, 1.2% hits. HepG2 CAGA-GFP TGF-b/SMAD3 reporter, GFP fluorescence, 18 h; TGF-beta stimulated, 500 pg/mL final; note: % is set by controls: 0 for no effect and ±100 for the full control effect; nearly all actives have a fitted effect of over 65% in size
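Per well, imaged GFP fluorescence of HEPG2 CAGA-GFP cells gives the signal; cells get compound, then TGF-beta (500 pg/mL final), 18 h at 37 degrees C; %Activity versus -TGF-beta and +DMSO controls.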
HepG2 viability: counter-screen for TGF-b inhibitors: cytotoxicity in HepG2 cells; HepG2 CAGA-GFP viability, ATP luminescence, 18 h; Potency, µM (highest dose often 46.1 µM), for inactives: at the highest dose activity change, negative = cytotoxicity, actives largely listed as cytotoxic; 410,000 compounds, 0.76% hits
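HepG2 CAGA-GFP cells (1000/well, DMEM with 1% FBS) received compound, then TGF-beta at 500 pg/mL final, and were incubated 18 hours at 37 degrees C. Viability was read by CellTiter-Glo luminescence. Media-only wells were set as complete cell-killing and DMSO as no toxicity.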
DT40 TDP1 no CPT: qHTS for Inhibitors of human tyrosyl-DNA phosphodiesterase 1 (TDP1): qHTS in cells in absence of CPT. DT40 Tdp1-/- hTDP1 cells, no CPT, ATP luminescence, 48 h. Potency, µM (doses to about 46.2 µM), for the others: at the top dose activity change, negative = growth inhibition, actives largely listed as inhibitors. 420,000 compounds, 15% hits; note: % is set by controls: 0 for no effect and ±100 for the full control effect; nearly all actives have a fitted effect of over 55% in size
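DT40 Tdp1-/-;hTDP1 cells, no CPT (DMSO vehicle only), 400 cells/well; compounds pin-transferred; ≥48 hr, 37 °C; CellTiter-Glo 30 min RT dark, luminescence read.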
HT1080 IDH1KD tx: toxicity to HT-1080 IDH1 knockdown cells (counter line). 360,000 compounds, 2% hits. HT-1080 IDH1 knockdown viability, ATP luminescence, 48 h. Potency, µM (series often up to 46.1 µM), for the others: at the top dose activity, negative = toxicity, actives largely listed as cytotoxic;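 note: 0% = DMSO wells and -100% = cell-free medium wells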
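In this qHTS, HT-1080 cells depleted of IDH1 are exposed for 48 h at 37 °C to compound titrations. Toxicity is scored from CellTiter-Glo luminescence, with DMSO as full viability and medium alone as none.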
DT40 TDP1 CPT: growth inhibition of DT40 Tdp1-/-;hTDP1 cells with camptothecin (screen for TDP1 inhibitors); chicken DT40 Tdp1-/-;hTDP1 cells + 20 nM CPT, ATP luminescence, 48 h; Potency, µM (titrated, usually from 46.2 µM), for the others: at the highest dose activity change, negative = growth inhibition, hits mostly inhibitors; 420,000 compounds, 12% hits; AID 686979; note: % is set by controls: 0 for no effect and ±100 for the full control effect; nearly all actives have a fitted effect of over 55% in size
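Chicken DT40 Tdp1-/- cells stably complemented with human TDP1 were seeded at 400 cells/well in medium containing 20 nM camptothecin, exposed to pin-transferred compounds, and grown at 37 °C for at least 48 hr. Viability was read as ATP luminescence.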
Numbers without * were called inactive; ? = inconclusive; . = no result shown; [ ] = another dose, or the depositor's remark. An excerpt weighted towards active compounds, which were near 17% of everything screened. Calls come from the whole dose curve; as a rule, active = well fitted curve in the direction sought with a large enough effect; inconclusive = small, poorly fitted or top-dose-only effect, or another doubt; inactive = no such curve, though single readings can be large; an effect the other way counts as inactive or inconclusive. Potency is the fitted concentration of half-maximal effect.

SMILES | HT1080NT lethal | TGFb inhibitor | HepG2 viability | DT40 TDP1 no CPT | HT1080 IDH1KD tx | DT40 TDP1 CPT
COc1ccc(C(C(=O)NC2CCCCC2)N(C(=O)c2ccco2)c2ccc(-n3cnnn3)c(C)c2)cc1 (stereo unspecified) | 12% | -19% | -27% | -27% | 6% | -23%
O=C(c1cccn1-c1nnc(N2CCCC2)s1)N1CCN(c2ccccc2)CC1 | . | 0% | -26% | -19% | . | ?
COc1ccc(C(=O)N/N=C/c2cccc3cccnc23)cc1 | -16% | ? | -7% | 4.6µM* | ? | 4.1µM*
CC(C)CC(N)c1csc(NC(=O)C(c2ccccc2)c2ccccc2)n1 (stereo unspecified) | 7.3µM* | ? | 13µM* | 6.5µM* | 2.9µM* | 18µM*
CCC(=O)NC(c1cc(Cl)c2ccccc2c1O)C(C)C (stereo unspecified) | . | ? | -19% | . | . | .
CCc1c(-c2ccccc2)ncn1Cc1cccc(-c2ccccc2)c1 | ? | . | . | 8.2µM* | ? | 8.2µM*
Cc1noc(C)c1C(=O)Nc1ccccc1N1CCOCC1 | 0% | 11% | 2% | -1% | 5% | -22%
CCCc1ccc(OC(=O)CSc2nnc(-c3cccs3)o2)cc1 | . | 45% | 1% | 12% | . | -10%
Nc1c(Cl)ncnc1NCc1cccnc1 | 22% | -20% | -12% | ? | 15% | -12%
Cc1ccc(OCC(=O)Nc2ccccc2C(=O)N2CCCC2)cc1 | 3% | 8% | 17% | 16µM* | -1% | ?
CCCN1CNc2c(c(=O)[nH]c(=S)n2CCc2c(Cl)cccc2Cl)C1 | -4% | . | . | 13µM* | -10% | 16µM*
COc1ccc(C(=O)N2CCN(c3nc4cc(C)cc(C)c4cc3C#N)CC2)cc1 | -5% | ? | -42% | 18µM* | -3% | ?
O=C(Nc1cccc(C(=O)O)c1)/C(=C\c1ccc2c(c1)OCO2)NC(=O)c1ccc(Br)cc1 | -7% | -9% | 23% | ? | -4% | -1%
Cc1cc(C)c2c(c1)OC(=O)CC2c1ccc2c(c1)OCO2 (stereo unspecified) | 11% | -14% | 11% | -14% | 3% | -12%
Cc1cc([N+](=O)[O-])nn1CC(=O)N/N=C/c1ccccc1O | ? | -2% | -6% | 18µM* | ? | 8.2µM*
COc1ccc(OC)c(NC(=O)Cc2nn(C)c(=O)c3ccccc23)c1 | -10% | ? | -27% | 16µM* | -30% | 16µM*
CC1(C(=O)NS(=O)(=O)c2ccc(Br)cc2)CCN1C(=O)CCC1CCCC1 (stereo unspecified) | 0% | 23% | -19% | -7% | 12% | -10%
COc1cc(-c2nnc(-c3ccccc3)o2)cc(OC)c1OC | 10% | 7% | 2% | 12µM* | 20% | 16µM*
Cc1ccccc1CN1c2ccccc2-c2nc(SCC(=O)Nc3cc(F)ccc3F)ncc2S1(=O)=O | . | 11% | 13% | 10µM* | . | ?
Cn1cccc1C1NC(=O)c2c(sc3c2CCC(C(C)(C)C)C3)N1 (stereo unspecified) | -8% | -9% | -24% | 18µM* | -2% | -30%
O=c1c2sc3nc(N4CCOCC4)c4c(c3c2ncn1-c1ccccc1)CCCC4 | -9% | -6% | -23% | ? | -3% | ?
CC(=O)Nc1ccc(Nc2nc(-c3cc4ccccc4oc3=O)cs2)cc1 | -19% | 2% | -7% | 18µM* | 1% | 8.2µM*
CC1c2[nH]c3ccccc3c2CCN1C(=O)Nc1ccccc1 (stereo unspecified) | ? | -4% | -2% | 23µM* | ? | 23µM*
CC1(C)OC(c2ccccc2)=C/C(=C\C=N\NC(=O)c2ccncc2)O1 | ? | ? | -179% | ? | ? | ?
O=C(OCc1cn([C@H]2C[C@H](c3ccc(Cl)cc3)N(C(=O)C3CCCCC3)C[C@@H]2O)nn1)c1ccccc1 | 1% | -11% | -34% | 19% | 0% | -13%
SMILES | HT1080NT lethal | TGFb inhibitor | HepG2 viability | DT40 TDP1 no CPT | HT1080 IDH1KD tx | DT40 TDP1 CPT
COc1cc(/C=c2\sc3n(c2=O)C(c2ccccc2)C(c2ccccc2)=NN=3)ccc1O (stereo unspecified) | -19% | 34% | -1% | 15µM* | -27% | ?
CN(C(=O)CSc1cc(C(=O)c2nccn2C)c2ccccc2n1)c1ccccc1 | -26% | 14µM* | -24% | 18µM* | -28% | 15µM*
CCN(CC(=O)NCc1ccc(F)cc1)C(=O)c1oc2ccccc2c1C | -4% | 0% | 2% | ? | -3% | 8%
CCc1ccc(CNC(=O)CSCc2cnn(-c3ccccc3)c2-n2cccc2)cc1 | . | . | -44% | ? | . | ?
COc1ccc(NC(=O)c2cccn2-c2nnc(N3CCCCC3)s2)cc1Cl | . | ? | -25% | ? | . | ?
COc1ccc(-c2csc(NC(=O)c3ccc(C(C)(C)C)cc3)c2C(=O)O)cc1 | ? | ? | -52% | 3.3µM* | ? | 3.7µM*
Cn1ccnc1C(=O)c1cc(SCC(=O)NC2CC2)nc2ccccc12 | 0% | -2% | -9% | 5% | 1% | 7%
O=C(OC1C[C@@H]2CC3C[C@H](C1)N2CC3=O)c1c[nH]c2ccccc12 (stereo partly specified) | . | . | . | 21µM* | . | ?
CCCn1c2ccccc2c2cnn(CC(=O)N(Cc3ccccc3)C(C)C)c(=O)c21 | . | -3% | -1% | 18µM* | . | 23µM*
CCOC(=O)C1CCN(C(=O)C2(NC(=O)Nc3ccccc3C)CCCCC2)CC1 | 10% | -13% | -7% | -11% | -2% | 1%
Cc1ccc(OCCn2cc(C=O)c3ccccc32)cc1 | 1% | 11µM* | -14% | ? | 1% | ?
CC(=O)c1ccc(N2CCN(S(=O)(=O)c3cn(C)c(C)n3)CC2)cc1 | -12% | 25% | 0% | -6% | -7% | -4%
CCOCCc1nn2c(=O)cc(COC(=O)c3ccccc3NC(=O)c3ccccc3F)nc2s1 | . | -6% | 3% | -29% | . | -5%
COc1ccc(/C=C2\CC/C(=C\c3ccc(OC)c(OC)c3)C2=O)cc1OC | ? | 4% | -53% | 21µM* | ? | 16µM*
